# Measurements as given in PubChem BioAssay (NCATS).
# Records with an inconclusive call do not appear. Values without a mark were called inactive. Active and inactive are the calls of the source. Calls follow the shape of the dose curve; as a rule, active = well fitted inhibition curve with a large enough effect; inconclusive = small, poorly fitted or top-dose-only effect; inactive = flat fitted curve, though single readings scatter.
# How the values were obtained:
# [1] = system: CRL-7250; assay: Cytotoxic Profiling of Annotated Libraries Using Quantitative High-Throughput Screening (AID 1296008); details: Five cell lines viability, CellTiter-Glo ATP luminescence, 48-72 h; max response: stronger effect = lower value; also: nearly all actives have a fitted effect of over 60% in size
# Method in brief: (§1)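 Compounds were pin-transferred onto cells and incubated 48 or 72 hr at 37 degree Celsius, 95% humidity. CellTiter-Glo was added, plates sat 10 min at room temperature, then ATP-coupled luminescence was imaged as the viability read-out.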
# [2] = system: HEK293; assay: as above; details: Five cell lines viability, CellTiter-Glo ATP luminescence, 48-72 h; max response: stronger effect = lower value
# Method in brief: as §1
# % is scaled to controls: 0 for no effect and ±100 for the full control effect; potency is read from the fitted curve at half-maximal effect.
compound,measurement,setting,value
COc1ccc(CCC(=O)c2c(O)cc(O)cc2O[C@@H]2O[C@H](CO)[C@@H](O)[C@H](O)[C@H]2O)cc1,max response,[1],-5.63%
same,max response,[2],-3.22%
CO[C@H]1/C=C\O[C@@]2(C)Oc3c(C)c(O)c4c(O)c(c5c(nc6cc(C)ccn65)c4c3C2=O)NC(=O)/C(C)=C\C=C/[C@H](C)[C@H](O)[C@@H](C)[C@@H](O)[C@@H](C)[C@H](OC(C)=O)[C@@H]1C,max response,[1],-2.8%
same,max response,[2],-17.1%
NCc1c[nH]c(=S)n1[C@@H]1CCc2c(F)cc(F)cc2C1,outcome,[1],inactive
same,max response,[2],-9.28%
CC1=CCC(C(C)(C)O[C@@H]2O[C@H](CO[C@@H]3O[C@@H](C)[C@H](O)[C@@H](O)[C@H]3O)[C@@H](O)[C@H](O)[C@H]2O)CC1 (stereo partly specified),max response,[1],-8.36%
same,max response,[2],2.02%
C=C1C(=O)OC2C1C(O)CC1(C)C(O)CCC(C=O)C21 (stereo unspecified),outcome,[1],inactive
same,max response,[2],-0.284%
CCOc1ccc(NC(=S)N2CCC(C(O)(c3ccccc3)c3ccccc3)CC2)cc1,max response,[1],-3%
same,max response,[2],-4.42%
O=C(NCc1ccc(F)cc1)C(=O)c1c[nH]c2ccccc12,outcome,[1],inactive
same,max response,[2],-9.93%
CC(=O)OCC1(O)CCC2C(COC3OC(CO)C(O)C(O)C3OC(=O)/C=C/c3ccc(O)cc3)=COC(OC(=O)CC(C)C)C21 (stereo unspecified),outcome,[1],inactive
same,max response,[2],-11%
CCCCNc1ccc(-c2ccc(CN3CCOCC3)cn2)c(NC2CCC(O)CC2)c1 (stereo unspecified),outcome,[1],inactive
same,max response,[2],-7.2%
CC1(c2nc3c(C(N)=O)cccc3[nH]2)CCCN1 (stereo unspecified),max response,[1],-7.72%
same,max response,[2],-22.9%
COc1cc(C(=O)NC2CCN(C)CC2)ccc1Nc1ncc2c(n1)N(C1CCCC1)CC(F)(F)C(=O)N2C,Potency,[1],2.31 µM (active)
same,Potency,[2],0.0146 µM (active)
C[C@@H]1CC[C@]2(C(=O)O)CC[C@]3(C)C(=CCC4[C@@]5(C)C[C@@H](O)[C@H](O)[C@@](C)(CO)C5CC[C@]43C)C2[C@]1(C)O (stereo partly specified),max response,[1],-3.26%
same,max response,[2],-12.2%
CCOc1cc(C(=O)N2CCC(N3CCN(C)CC3)CC2)ccc1Nc1ncc2c(n1)N(C1CCCC1)c1ccccc1C(=O)N2C,Potency,[1],10.3 µM (active)
same,Potency,[2],11.6 µM (active)
c1ccc(N2CCN(CCc3nn[nH]n3)CC2)cc1,max response,[1],4.82%
same,max response,[2],-5.85%
COc1c2c(c(C)c3c1C(=O)OC3)O[C@@]1(C)CC(O)C(C(C)(C)O)[C@](C)(CCC(=O)O)[C@H]1C2 (stereo partly specified),outcome,[1],inactive
same,max response,[2],4.24%
O=C(Nc1ccccc1)N1CCN(Cc2ccc3ccccc3n2)CC1,outcome,[1],inactive
same,max response,[2],-11%
COc1ccc(/C=C/C(=O)O[C@@H]2[C@@H](O)[C@H](C)O[C@@H](O[C@H]3[C@@H]4C=CO[C@@H](O[C@H]5O[C@@H](CO)[C@H](O)[C@@H](O)[C@@H]5O)[C@@H]4[C@@]4(CO)O[C@@H]34)[C@@H]2OC(C)=O)cc1,max response,[1],-2.4%
same,max response,[2],0.0012%
COc1cc(Nc2nc3c(s2)CCCC3c2ccc(F)cc2)ccc1-n1cnc(C)c1 (stereo unspecified),Potency,[1],14.6 µM (active)
same,Potency,[2],11.6 µM (active)
COc1cccc2cc3c(c(O[C@@H]4O[C@H](CO[C@@H]5O[C@H](CO)[C@@H](O)[C@H](O)[C@H]5O)[C@@H](O)[C@H](O)[C@H]4O)c12)C(C)OC3=O (stereo partly specified),max response,[1],-0.694%
same,max response,[2],2.15%
CC(=O)C1=CCC2C3CCC4CC(O[C@@H]5O[C@H](CO)[C@@H](O[C@@H]6O[C@@H](C)[C@H](O)[C@@H](O)[C@H]6O)[C@H](O)[C@H]5O[C@@H]5O[C@H](CO)[C@@H](O)[C@H](O)[C@H]5O)CCC4(C)C3CCC12C (stereo partly specified),max response,[1],-10.3%
same,max response,[2],-11.1%
CC1OC(OCC2OC(OC3CCC4(C)C(CCC5(C)C4CC=C4C6CC(C)(C)CCC6(C(=O)OC6OC(CO)C(O)C(O)C6O)CCC45C)C3(C)CO)C(O)C(O)C2O)C(O)C(O)C1O (stereo unspecified),max response,[1],-3.44%
same,max response,[2],-5.12%
CC(C)=CCC[C@](C)(O[C@@H]1O[C@H](CO)[C@@H](O)[C@H](O)[C@H]1O)[C@H]1CC[C@]2(C)[C@@H]1[C@H](O)CC1[C@@]3(C)CC[C@H](O)C(C)(C)C3[C@@H](O[C@@H]3O[C@H](CO)[C@@H](O)[C@H](O)[C@H]3O[C@@H]3OC[C@@H](O)[C@H](O)[C@H]3O)C[C@]12C (stereo partly specified),max response,[1],-28%
same,max response,[2],-0.716%
CCC(C)C(=O)OC1CC(C)C=C2C=CC(C)C(CCC(O)CC(O)CC(=O)O)C21 (stereo unspecified),Potency,[1],7.09 µM (active)
same,max response,[2],-0.653%
